# Compound activity from PubChem BioAssay.
# The list is a sample of the results.
# aSyn 5UTR act: Activators via SNCA 5'UTR binding, MLPCN. alpha-synuclein 5'UTR reporter, activators screen. activity score, % (tested at 7.5 µM), hits read low. 300,000 compounds, 7.1% hits; in the data active means activity score below about -60%
# A number is an active result; - = inactive.
SMILES,aSyn 5UTR act
C/C(=N\N=C\c1ccccc1)c1nnn(-c2nonc2N)c1C,-82.3
CCOc1ccc(-c2ccc(SCC(=O)N3CCN(c4ccccc4)CC3)nn2)cc1,-69
CCOc1cccc(C(=O)NC2=NCCS2)c1,-104
COc1cccc(-c2cc(C(=O)NCc3cccs3)no2)c1,-156
CCN1CCN(Cc2ccc(NC(=O)c3ccc(C)c(NC(=O)c4ccno4)c3)cc2C(F)(F)F)CC1,-
Clc1ccccc1OCCCOc1cccc2cccnc12,-118
Cc1nnc(SCC(=O)Nc2sc3c(c2C#N)CCCCC3)n1N,-74.1
COC(=O)c1c(NC(=O)CN2CCOCC2)sc2c1CCC(C)C2 (stereo unspecified),-122.7
C=CCNc1nc(N)c([N+](=O)[O-])c(N2CCCCCC2)n1,-
Cc1ccc(O)c(N/C=C/C(=O)c2ccc(F)cc2)c1,-259
COc1ccc(C(=O)N2CCc3ccccc32)cc1,-89
O=C(Nc1ccc2c(c1)OCCO2)c1cnc2n(c1=O)CCS2,-75
Cc1cc(C)n(C(N)=NC(=O)c2ccc([N+](=O)[O-])cc2)n1,-153.7
c1ccc(Nc2cccc(Nc3ccccc3)n2)cc1,-125.0
CCOC(=O)c1oc2ccc(/C=N/O)c(Cl)c2c1C,-140
CC1=NN(c2ccccc2)C(=O)/C1=C/c1ccc[nH]1,-181
O=C(Nc1nccs1)c1ccc2ccccc2c1,-114
NC(N)=N/N=C/c1ccc(OCc2ccccc2)c(OCc2ccccc2)c1,-
N#Cc1cc(C#N)c(N2CCN(c3ccccn3)CC2)nc1N,-204
COc1ccc(Br)cc1/C=C/C(=O)Nc1ccc(C)cc1,-86
COc1cccc(/C=C2\SC(N3CCCC(C)C3)=NC2=O)c1OC (stereo unspecified),-100
O=C(NCc1cccnc1)c1cc(-c2cccs2)on1,-92
Cc1ccc(C)c(Cn2c(O)c(N=NC(=S)Nc3ccccc3F)c3ccccc32)c1,-
COc1ccc(NC(=O)c2cc3ccc(O)cc3o/c2=N\O)cc1,-155
O=C(/C=C/c1ccccc1Cl)NNC(=O)c1cccs1,-83
SMILES,aSyn 5UTR act
O=c1oc2ccccc2c2oc3cc(O)c(O)cc3c12,-83
CC(=O)c1ccc(NC(=O)c2cc3ccccc3o2)cc1,-128
Cc1csc(NC(=O)c2ccc(Cl)cc2[N+](=O)[O-])n1,-92
COc1ccc(NC(=O)Nc2cc(C)ccc2F)cc1,-164
CCOc1ccc(-c2cc(C(=O)N3CCCC3)c3ccccc3n2)cc1,-68
O=C(NCCCN1CCOCC1)c1sc2cc(F)ccc2c1Cl,-61.9
CCOc1ccc2c(c1)sc(=NC(=O)C1CC1)n2C,-215
Cn1c(-c2ccc3nc(N)sc3c2)nc2cc(N)ccc21,-71.8
O=C(Cn1ncc(N2CCOCC2)c(Cl)c1=O)c1ccc(Cl)cc1,-105
C/C(=N\OCc1nc2ccccc2c(=O)n1/N=C/c1cc([N+](=O)[O-])ccc1O)c1ccccc1,-62
CC(/C=N/NC(=O)c1cccnc1)=C\c1ccco1,-103
O=C(Nc1ccccc1F)c1cc(Cl)sc1Cl,-62.5
CC(C)(C)C(=O)Nc1ccc(-c2cc3cc(Cl)ccc3o2)cc1,-124
O=[N+]([O-])c1ccc(N2CCc3ccccc3C2)nc1,-66
COc1cccc(NC(=O)NC2(C(F)(F)F)Oc3ccccc3O2)c1,-77
COc1cccc2cc(-c3ccnc(N)n3)oc12,-80
Cc1csc(NC(=O)c2ccc[nH]c2=O)n1,-85
Cn1c(SCc2ccccc2F)nnc1-c1ccccn1,-123
C=CCN1C(=O)CS/C1=N\N=C\c1cccc([N+](=O)[O-])c1,-72.7
COc1ccc(-c2noc(C3CCCN(C(=O)Nc4ccccc4F)C3)n2)cc1 (stereo unspecified),-114
CS(=O)(=O)c1ccccc1C(=O)Nc1ccc(-c2nc3ccccc3o2)cc1,-184.8
Cc1c(C(=O)N2CCCCC2)oc2ccc(Br)cc12,-138
CCCc1ccc(Oc2cc(C)nc(N3CCOCC3)n2)cc1,-63
Cc1ccc(NC(=O)Nc2ccc([N+](=O)[O-])cc2)nc1,-113
COc1ccc(Nc2c([N+](=O)[O-])ccc3c2=NC2(CCCCC2)N=3)cc1,-63.8
SMILES,aSyn 5UTR act
N=C1C(c2nc3ccccc3[nH]2)=C(O)CN1C1CCCCC1,-116
Brc1c(CSc2nc3ccccc3s2)nc2ncccn12,-109.6
CCCCCOc1ccc(/C=C/c2c([N+](=O)[O-])c(=O)n(C)c(=O)n2C)cc1,-174.9
Cc1ccnc(Nc2nc(-c3sc(C)nc3C)cs2)c1,-161
O=C(Nc1ccc2oc(-c3cccnc3)nc2c1)c1ccc(Br)o1,-113
Nc1nnc(SCc2cn3cc(Cl)ccc3n2)s1,-97
Cn1ccc(NC(=O)Nc2ccc(Cl)cc2Cl)n1,-112
O=C(c1ccc(F)cc1)n1ccc(-c2cnc(-c3ccccc3)s2)n1,-124
Cc1ccc(C(=O)c2cc3ccccc3o2)cc1[N+](=O)[O-],-119.3
COc1ccc(N=Cc2c(O)c3ccccc3n2C(C)=O)cc1,-131.5
CCN1/C(=C2/SC(=S)N(C)C2=O)C=Cc2cc(C)ccc21,-68
CCOc1cc(C(C(=O)NCC2CCCO2)N(C(=O)Cn2nnc3ccccc32)c2ccc(C(C)=O)cc2)ccc1O (stereo unspecified),-67.5
Brc1ccc(-c2nnc(-c3cccc(Br)c3)o2)cc1,-127.2
O=C(NCC1CCCO1)c1cc(-c2ccccc2)on1 (stereo unspecified),-362
Cc1ccc2nc(-c3ccc(NS(=O)(=O)c4ccc(F)cc4)cc3)sc2c1,-134
O=C(NC12CC3CC(CC(C3)C1)C2)c1ccc(-c2ccccc2Cl)o1,-220
CC(=O)c1ccc(N2Cc3ccccc3C2=NC(=O)c2cccs2)cc1,-69
C/C(=N\NC(=O)c1ccccc1)c1nc2ccccc2n1C,-
O=C(COC(=O)/C=C/c1ccccc1[N+](=O)[O-])NC1CCS(=O)(=O)C1 (stereo unspecified),-108.2
O=[N+]([O-])c1ccccc1/C=C/C=N/N1CCCCC1,-205
O=c1cc(N2CCN(c3ccc(F)cc3)CC2)[nH]c(=O)n1C1CCCCC1,-107.3
Cc1nn(-c2ccccc2)c2sc(C(=O)N(CC(=O)NC3CCCC3)Cc3ccco3)cc12,-67
O=C1NC(=S)N/C1=C/c1ccc2ccccc2c1,-84
O=C(OCc1nc2ccccc2s1)C1CCN(C2=NS(=O)(=O)c3ccccc32)CC1,-98
Cc1ccc2nc(-c3ccc(NC(=O)COC(=O)c4ccc(=O)[nH]c4)cc3)sc2c1,-67
SMILES,aSyn 5UTR act
Cc1ccc2nc(NC(=O)c3ccc(Br)o3)sc2c1,-82
COc1cc(C)ccc1OCCCOc1ccccc1Cl,-207.3
COc1cccc(-c2noc(-c3ccoc3C)n2)c1,-212
CC(=O)Nc1cccc(-c2csc(Nc3ncccn3)n2)c1,-170
c1ccc(N2CCN(c3nc4ccccc4[nH]3)CC2)nc1,-136
CCCCCCN1Cc2ccccc2C1,-117.1
CCOC(=O)c1c(C)[nH]c(C(=O)Nc2ccc(NC(C)=O)cc2)c1C,-
O=c1c(C=Nc2cccc(C(F)(F)F)c2)c[nH]n1-c1cccc(Cl)n1,-65
O=C(/C=C/c1ccccc1Cl)NCCc1ccccc1,-175.9
COc1ccc(-c2nc(-c3cccc(C)c3)no2)cc1OC,-200
O=C(Nc1ccc2c(c1)OCO2)Oc1ccccc1,-106
Cc1ccccc1NC1=C(Cl)C(=O)N(C2CCCCC2)C1=O,-133
Fc1ccccc1OCCSc1nnnn1-c1ccccc1,-83
Cc1ccc2[nH]c3c(N4CCOCC4)ncnc3c2c1,-71.6
COC(=O)c1sc2nc3c(cc2c1N)COC(C)(C)C3,-131
Cc1nc(-c2ccccn2)sc1C(=O)Nc1ccc(Cl)c(Cl)c1,-78.4
CCc1c(C(=O)Nc2nnc(C3CC3)s2)csc1C,-119
CCN(CC)CCn1c(=N)n(CCOc2ccccc2)c2ccccc21,-93.1
CCCCOC(=O)Nc1ccc(N2CCOCC2)cc1,-163
C/C(=N\NC(=O)C(N)=O)c1ccc(NC(=O)c2cccs2)cc1,-140
O=C(/C=C/c1ccc(O)cc1)c1ccc(O)cc1O,-244
